# Screening results deposited in PubChem by several laboratories.
# Compounds with a hit are over-represented: about 2.6% of the library has one in this group of screens.
# aDG glyco act – alpha-DG glycosylation activation; 0.22% of 360,000 active; AID 624168; activation, % at 10 µM; Pro5-aDG cells, alpha-DG glycosylation AlphaScreen (IIH6); 0% Pro5, 100% B10-LARGE cell signal;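 active = activation of at least 8% versus controls, or a plate z-score of at least 8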;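 note: Pro5 are CHO cells carrying HIG-tagged alpha-DG that lacks glycosylation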
# LMP1 NFkB inh – reduces LMP1-driven NF-kappaB luciferase signal | LMP1-induced NF-kappaB luciferase reporter cells, luminescence | inhibition, % at 12.5 µM | 0.69% of 350,000 active | AID 504558; in the data active = inhibition above about 41%;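 note: 0% = neutral control wells and 100% = reference inhibitor control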
# HSP90 inh – inhibitors of HSP90 luciferase refolding in rabbit reticulocyte lysate | 0.91% of 290,000 active | inhibition, % at 5.6 µM | luciferase refolding luminescence, 3 h;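 active = inhibition above the screen-wide mean plus 3 SD, computed separately per campaign, cut at about 16% in these data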;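 note: 0% = DMSO wells and 100% = 60 µM geldanamycin wells; inhibitors lower the luminescence because luciferase stays unfolded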
# TWEAK Fn14 block – TWEAK-Fn14 signaling inhibition. 2% of 360,000 active. TWEAK-stimulated Fn14 reporter cells, luciferase luminescence, 8 h. inhibition, % at 10 µM; in the data active = inhibition above about 50%
# LGR2 inh – Drosophila LGR2 receptor signaling inhibition; HEK293 LGR2, CRE-luciferase, bursicon-stimulated, 4 h; AID 720647; inhibition, % at 9.99 µM; 0.35% of 380,000 active;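 active = drop in luminescence signal, shown as inhibition above about 50% in the replicate tests, limit read from the data, passing the limit was not always enough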;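 note: agonist challenge used bursicon conditioned medium at about half maximal strength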
# TROY NFkB inh – inhibitors of TROY-dependent NF-kB signaling. Q293 LMP1-TROYcd NF-kB luciferase reporter, 4 h. inhibition, % at 10 µM. 0.98% of 360,000 active. AID 1347056;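 active = compounds whose plate-normalised and pattern-corrected inhibition of the luciferase reporter signal at the single screening dose is 50% or more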
# Active calls of the source: *; u = inconclusive; x = not tested or not shown.
SMILES,aDG glyco act,LMP1 NFkB inh,HSP90 inh,TWEAK Fn14 block,LGR2 inh,TROY NFkB inh
CCN(C(=O)CC(C)C)c1nnc(Cn2nnc3ccccc32)s1,3,14,-2,13,-1,9
COc1cccc(/C=C/C(=O)OCC(=O)c2ccccc2)c1OC,0,-2,x,65*,-63,51*
C/C=C/c1cnc2c(c1)C(=O)N([C@@H](C)CO)C[C@@H](C)[C@@H](CN(C)S(=O)(=O)c1ccccc1)O2,x,x,x,x,16,x
Cc1ccc(S(=O)(=O)N(C)C[C@@H]2Oc3ccc(NC(=O)Cn4cnnn4)cc3C(=O)N([C@@H](C)CO)C[C@@H]2C)cc1,x,x,x,x,-9,x
COc1ccc(-c2nn(-c3ccccc3)cc2C(=O)NC(=S)NNC(=O)c2ccncc2)cc1,1,36,4,60*,26,35
Cc1[nH]c(=O)[nH]c(=O)c1NC(=O)CSc1ncccc1-c1nc2ccccc2[nH]1,0,15,6,44,-19,54*
CCn1c(=Nc2ccc(N3CCOCC3)cc2)ccc2ccccc21,0,3,3,-7,x,3
COc1cc(/C=N/Nc2ccccn2)ccc1O,0,1,-1,63*,-55,88*
N#Cc1nc(Nc2cccc(Cl)c2)c2ncn(C3CCCC3)c2n1,2,-63,x,87*,-5,1
O=C(C[C@H]1CC[C@H]2[C@@H](COC[C@H](O)CN2C(=O)Nc2ccc(F)cc2)O1)NCCCN1CCOCC1,x,x,x,x,0,x
O=C(NCC1CC1(Cl)Cl)Nc1ccc(Cl)c(Cl)c1 (configuration not stated),0,-14,-11,29,-82,53*
NC1=C(Br)C(=O)c2ncccc2C1=O,1,70*,x,103*,101*,68*
CCOC(=O)C(C(C)=O)c1c(Br)c(O)c(O)c2c(C(=O)c3ccc(C)cc3)coc12 (configuration not stated),0,-6,3,76*,24,11
CCCS(=O)(=O)c1nnnn1-c1cccc(OC)c1,0,18,1,69*,x,52*
O=C(NCc1ccccc1)[C@H]1[C@H](CO)[C@H]2Cn3c(cccc3=O)[C@@H]1N2Cc1ccccn1,x,x,x,x,11,x
COc1ccc(-c2[nH]ncc2-c2ccc3c(c2)OCCO3)c(O)c1,0,64*,-1,78*,u,61*
COc1ccc(S(=O)(=O)N2CCCCN3[C@H](CO)[C@H](c4ccc(-c5cccnc5)cc4)[C@H]3C2)cc1,x,x,x,x,29,x
COc1cc(CNc2ncnc3c2[nH]c2ccc(C)cc23)cc(OC)c1,0,28,0,24,23,50*
O=C(Nc1nc2ccccc2[nH]1)c1cccc(Br)c1,1,-20,12,31,-113,-32
O=C(Nc1ccc(C(F)(F)F)cc1)N[C@@H]1CC[C@H](CCn2cc(C3(O)CCCC3)nn2)O[C@@H]1CO,x,x,x,x,-15,x
CCOc1cc([N+](=O)[O-])cc2c1C(=O)Nc1ccccc1O2,0,69*,0,-12,-24,-2
COC(=O)C12OCC34C(CC5C(C)=C(O)C(=O)CC5(C)C3C(O)C1O)OC(=O)C(OC(=O)C=C(C)C)C24 (configuration not stated),-1,85*,x,95*,100*,85*
C[C@@H]1CN([C@H](C)CO)C(=O)c2cc(N(C)C)ccc2O[C@@H](C)CCCCO[C@@H]1CN(C)C(=O)Nc1ccc2c(c1)OCO2,x,x,x,x,41,x
CC(=O)Oc1ccccc1C(=O)C=Cc1cccc([N+](=O)[O-])c1,0,18,x,83*,101*,20
OC[C@@H]1CN(Cc2ccccc2)C[C@H](n2cnc3c(NCc4ccc(F)cc4)ncnc32)O1,0,x,x,-37,-37,-43
SMILES,aDG glyco act,LMP1 NFkB inh,HSP90 inh,TWEAK Fn14 block,LGR2 inh,TROY NFkB inh
COc1ccc(/C=C/c2c(-c3ccc(OC)cc3)oc3ccc(-c4ccc(OC)cc4)cc23)cc1,-1,2,-3,-1,2,0
COc1ccc(NC(C)=O)cc1S(=O)(=O)Nc1ccc2c(c1)OCCO2,0,-4,-2,57*,4,53*
CN(C)S(=O)(=O)N1CCC(Oc2ccc(C(=O)NC3Cc4ccccc4C3)cc2)CC1,0,1,1,52*,-13,27
Cc1cc2nc(-c3ccc(SCC(=O)Nc4ccc(S(=O)(=O)N5CCCC5)cc4)nc3)[nH]c2cc1C,0,-31,-5,-29,-57,-35
O=C(Oc1ccccc1C(=O)Nc1ccccc1)c1ccc(Br)c([N+](=O)[O-])c1,1,-11,-3,20,-14,-42
COCC(=O)Nc1ccc2c(c1)[C@@H]1C[C@@H](CC(=O)NCc3ccccn3)O[C@@H](CO)[C@@H]1O2,x,x,x,x,-1,x
